Experimental findings from the supplement of paper PMC9950053 are described below.

Counter-ions that a name gives are not always drawn.

For this assay, the system named is Danio rerio larvae (5 dpf). The assay is described as follows: 1-h baseline activity (% time moving, periods 1-6) minus DMSO control (percentage points); higher = more locomotor activity than DMSO larvae. The conditions noted are these: 10 µM; exposure time: 3 h pre-incubation + 3 h imaging. As to the method: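 Wild-type 5 dpf zebrafish larvae (n=48 per drug, 96-well plates, 28.5 °C) were exposed to Tocris FDA-approved library compounds at 10 µM (0.1% DMSO) for 3 h before and 3 h during imaging. Images were taken every 6 s during visual and acoustic stimuli, and larvae were tracked with Z-LaP Tracker. Each measure is the treated-group mean minus the DMSO control mean (n=844), in percentage points. This mapping covers compounds with 5-character plate codes.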
As for `COc1ccc(C(CN(C)C)C2(O)CCCCC2)cc1` (stereo unspecified) [Venlafaxine hydrochloride], the 1-h baseline activity was -22.8.
